Several values for one entry are separate records, joined by “and”; a condition that tells them apart may be missing. Identical values can stand only once. The campaign covered roughly 420,000 compounds. About 64,000 (15%) were called active. About 27% were inconclusive and are not listed. Calls follow the shape of the dose curve; as a rule, active = well fitted inhibition curve with a large enough effect; inconclusive = small, poorly fitted or top-dose-only effect; inactive = flat fitted curve, though single readings scatter. A selection follows. A call without a number means that no potency is given here.
Potency is read from the fitted curve at half-maximal effect.

The test can be described thus: qHTS for Inhibitors of human tyrosyl-DNA phosphodiesterase 1 (TDP1): qHTS in cells in absence of CPT. Also: nearly all actives have a fitted effect of over 55% in size. The note with it: DT40 Tdp1-/- hTDP1 cells, no CPT, ATP luminescence, 48 h; activity change, negative = growth inhibition: at 46.2 µM (top of the series). In a few lines:
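Seeded 400 DT40-hTDP1 cells/well (vehicle DMSO, no 20 nM CPT); pinned compounds; ≥48 hr at 37 °C; CellTiter-Glo luminescence as viability measure.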
In the case of `CN1C(=O)/C(=C/C=C2\SCCN2C)OC1=S`, the Potency entry is “inactive”.

Turning to `O=C(CNC(=O)c1cc2c(s1)CCC2)Nc1ccccc1Br`, the Potency entry is “inactive”.

On to `CC1CCN(C(=O)/C(=C\c2ccccc2)NC(=O)c2ccccc2)CC1`, for which the Potency result was “inactive”.

On to `Cc1ccc(C(=O)CC2(O)C(=O)N(CCc3ccccc3)c3ccc(Br)cc32)cc1` (stereo not drawn), for which the Potency is 16.4 µM (active).

On to `CCCS(=O)(=O)N1CCN=C1SCc1cccc(F)c1`, for which the Potency entry is “inactive”.

Regarding `CCN1C(=O)[C@H]2[C@@H](c3ccc(C)cc3)N3C(=O)N(c4cccc(Br)c4)C(=O)[C@@]3(CC)[C@H]2C1=O`, the Potency entry is “inactive”.

Regarding `O=C1CC[C@H](O)CCN1[C@H](CSc1ccc(Br)cc1)Cc1ccccc1`, the Potency is 15.8 µM (active) and 16.4 µM (active).

Turning to `Cc1cc(=O)oc2c1ccc1ccccc12`, the Potency entry was “inactive”.

In the case of `O=C(CCN1C(=O)c2ccccc2C1=O)Nc1ccncc1`, the Potency entry is “inactive”.

Turning to `CN(NC(=O)c1ccccc1F)c1nc(C(F)(F)F)nc2ccccc12`, the Potency was 0.206 µM (active).

As for `COc1ccc(CC(=O)N[C@@H]2c3cc(OC)c(OC)cc3C[C@H]2OCc2ccccc2)cc1`, the Potency result is “inactive”.

As to `COc1cccc(OCC(O)CN2CCN(CCO)CC2)c1` (stereo not drawn), the Potency entry was “inactive”.

Regarding `O=C(Nn1cnc2ccccc2c1=O)c1ccccc1`, the Potency result is “inactive”.

Take `CC1C(=O)Nc2ccccc2N1C(=O)c1ccc(F)cc1F` (stereo not drawn): the Potency entry was “inactive”.

Take `COc1ccccc1-n1nnnc1SCC(=O)NC(=O)Cc1ccccc1`: the Potency result is “inactive”.

As to `O=C(c1ccco1)N1CCN(C(=O)C2c3ccccc3Oc3ccccc32)CC1`, the Potency entry was “inactive”.

Consider `Cc1cc(C)n(CC(C)NCc2c(C(=O)N3CCOCC3)nc3c(C)cccn23)n1` (stereo not drawn), for which the Potency result is “inactive”.

Consider `Cc1cc(Br)ccc1NC(=O)C1CCCO1` (stereo not drawn), for which the Potency entry was “inactive”.

For `CCCCSc1ncnc2c1sc1nc(N3CCOCC3)c3c(c12)CCCC3`, the Potency entry was “inactive”.

As for `Cc1ccc2nc(Nc3ccccc3O)nc(-c3ccccc3)c2c1`, the Potency result was “inactive”.

As to `CCC(=O)Nc1nc2ccccc2n1Cc1ccccc1C`, the Potency was 14.6 µM (active).

Turning to `Cc1cc(C)cc(NS(=O)(=O)Cc2ccccc2)c1`, the Potency entry is “inactive”.

As for `COc1ccc(NC(=O)C(c2ccncc2)n2c(=O)c(-c3cc4ccccc4[nH]3)nc3ccccc32)cc1` (stereo not drawn), the Potency was 18.4 µM (active).

With `C[C@@H]1CN([C@H](C)CO)C(=O)c2cc(Br)cnc2O[C@@H]1CN(C)Cc1cncnc1`, the Potency result is “inactive”.

With `COc1ccc2ncc3c(-c4ccc(C)c(C)c4)nn(CC(=O)NC4CCCC4)c3c2c1`, the Potency is 6.51 µM (active).

Consider `COc1cc(OC)c(C(=O)NNC(=O)c2ccccc2-n2cccc2)cc1OC`, for which the Potency result was “inactive”.

For the molecule `O=C(CN1CCOCC1)Nc1ccccc1`, the Potency entry was “inactive”.

Consider `CCC1CCc2c(sc(NC(C)=O)c2C#N)C1` (stereo not drawn), for which the Potency entry is “inactive”.

`O=C(O)c1cccc(N=NN2CCCCCC2)c1`: the Potency result is “inactive”.

For `Cc1ccc(S(=O)(=O)N(CC(O)CN2C(=O)NC(C)(C)C2=O)c2cccc([N+](=O)[O-])c2)cc1` (stereo not drawn), the Potency result was “inactive”.

For `CCCCn1c(N)c(N(CC)C(=O)c2ccc(N(C)S(=O)(=O)c3ccc(C)cc3)cc2)c(=O)[nH]c1=O`, the Potency entry was “inactive”.

Regarding `CC[C@]1(O)C[C@@H]2CN(CCc3c([nH]c4ccccc34)[C@@](C(=O)OC)(c3cc4c(cc3OC)N(C)[C@H]3[C@@](O)(C(=O)OC)[C@H](OC(C)=O)[C@]5(CC)C=CCN6CC[C@]43[C@@H]65)C2)C1`, the Potency is 51.7 nM (active) and 59.6 nM (active) and 82 nM (active).

Turning to `C=CCc1c(C)nc2cc(-c3ccccc3)[nH]n2c1=O`, the Potency result was “inactive”.

Regarding `COc1ccc(NC(=S)SC)cc1OC`, the Potency entry was “inactive”.

On to `C(#CCN1CCOCC1)CCCN1CCOCC1`, for which the Potency result was “inactive”.

As for `COc1cccc(NCCC(=O)c2cccc([N+](=O)[O-])c2)c1`, the Potency was 14.6 µM (active).

With `CC(C)=CCC/C(C)=C/C(=O)O`, the Potency entry was “inactive”.

Take `O=C(NCCCNCc1ccccc1)c1ccc(/C=N/O)nc1`: the Potency entry is “inactive”.

With `CCOc1cc(N2CCOCC2)c(OCC)cc1NC(=O)COc1cccc2cccnc12`, the Potency is 10.3 µM (active).

As for `CCOc1ccc(N(C)S(=O)(=O)c2cnc[nH]2)cc1`, the Potency result is “inactive”.

As to `CC1CCN(C(=O)CCc2nnc3ccc(NCc4ccco4)nn23)CC1`, the Potency entry is “inactive”.

Turning to `Cc1ccc(C)c(NC(=O)CCC(=O)N/N=C2/CC(=O)CC(C)(C)C2)c1`, the Potency result is “inactive”.

As to `COc1ccc(Cl)cc1NC(=O)CN(C)C(=O)CNC(=O)C12CC3CC(CC(C3)C1)C2`, the Potency result was “inactive”.

`Cc1ccc(S(=O)(=O)CC(=O)NC(C)c2ccccc2)cc1` (stereo not drawn): the Potency entry was “inactive”.

Regarding `C/C(=N\NC(=S)NC1CCCCC1)c1ccc(C)o1`, the Potency is 23.1 µM (active).

In the case of `CCC1C(=O)NCCN1C(=O)c1ccc2nc(Cc3ccc(OC)cc3)oc2c1` (stereo not drawn), the Potency entry is “inactive”.

As to `CCOC(=O)c1ccc(-n2c(CCC(=O)O)ccc2-c2ccccc2)cc1`, the Potency entry was “inactive”.

As to `CCN(CC(=O)NC1CCS(=O)(=O)C1)S(=O)(=O)c1ccccc1` (stereo not drawn), the Potency result is “inactive”.

For the molecule `CC(C)Cc1nnc(NC(=O)CCNC(=O)c2ccccc2Cl)s1`, the Potency result is “inactive”.

`CCN1CCN(CCCNC(=O)c2cnn(-c3ccc(C)cc3C)c2C2CCN(C(=O)OC(C)(C)C)CC2)CC1`: the Potency is 20.6 µM (active).

As to `CCc1nnc(NC(=O)CCC(=O)O)s1`, the Potency entry was “inactive”.

Turning to `Cc1ccc(N2CCN(S(=O)(=O)c3ccc(F)cc3)CC2)c(C)c1`, the Potency was 18.4 µM (active).

In the case of `CCc1ccc(OCC(=O)OCC(=O)c2c(N)n(C)c(=O)n(C)c2=O)cc1`, the Potency result is “inactive”.

`O=C(NCc1ccccn1)C1CCN(S(=O)(=O)c2ccc(Br)cc2)CC1`: the Potency entry is “inactive”.

`CN(C(=O)COc1ccccc1)c1nnc(-c2ccncc2)s1`: the Potency entry is “inactive”.

For `CCCOC(=O)Nc1ccccc1C(N)=O`, the Potency entry was “inactive”.

Turning to `CCOc1ccc(NC(=O)CC2C(=O)N(c3cccc(OC)c3)C(=O)N2C2CCCCC2)cc1` (stereo not drawn), the Potency result was “inactive”.

Regarding `O=C(Nc1ccc2c(c1)CCC2)c1ccc(Br)s1`, the Potency entry was “inactive”.

Turning to `O=C1NC[C@@H](CCCCN2CCN(CCc3ccc(O)cc3)C(=O)C2=O)N(CC2CCCCC2)C1=O`, the Potency result was “inactive”.

As for `CCN(C(=O)CSc1cccc[n+]1[O-])c1ccccc1`, the Potency was 1.84 µM (active).

Consider `Cc1cc(=O)oc2c1c(C)nn2-c1ccc(Cl)cc1`, for which the Potency entry was “inactive”.

Consider `Cc1ccc(-c2nc(C)sc2CC(=O)O)cc1`, for which the Potency entry is “inactive”.

Regarding `Nc1ccc(S(=O)(=O)NC(=O)c2ccccc2)cc1`, the Potency result is “inactive”.

Regarding `O=C(COc1ccccc1F)NC1CC1`, the Potency result was “inactive”.

In the case of `Cc1c(C=O)c2ccccn2c1C(=O)c1ccncc1`, the Potency result is “inactive”.

With `COc1cccc(C(=O)c2cc3ccc(O)cc3oc2=O)c1`, the Potency entry was “inactive”.

Regarding `COc1ccc(C(=O)N/N=C(\C)CC(=O)Nc2ccc(Cl)cn2)cc1`, the Potency entry is “inactive”.

Turning to `COc1ccc(Br)cc1C(=O)NC(=S)Nc1cc(-c2nc3ccccc3[nH]2)ccc1C`, the Potency is 14.6 µM (active).

With `Cc1csc[n+]1CCC1CCCCC1`, the Potency is 10 µM (active).

As to `CCOC(=O)c1ccc(NC(=O)CC2C(=O)N(c3ccccc3)C(=O)N2Cc2cccs2)cc1` (stereo not drawn), the Potency was 20.6 µM (active).

Consider `O=S1(=O)CSCS(=O)(=O)C1`, for which the Potency result was “inactive”.

Turning to `C=C(C)CNC(=S)N/N=C/c1ccccc1OCC(=O)O`, the Potency result was “inactive”.

Consider `Cc1cccc(N(C)C(=O)CS(=O)(=O)c2cccc3nsnc23)c1`, for which the Potency result was “inactive”.

With `O=S(=O)(Nc1n[nH]c(C(F)(F)F)n1)c1ccccc1`, the Potency entry was “inactive”.

`O=C(NCc1ccccc1Cl)C1CCCN1S(=O)(=O)c1ccc(F)cc1` (stereo not drawn): the Potency result was “inactive”.

On to `COC(=O)N1CCC2(CCCN(Cc3ccccc3OC)C2)CC1`, for which the Potency result was “inactive”.

For the molecule `Cc1nc(-c2ccc(F)cc2)c(CC(=O)Nc2cccc(S(=O)(=O)N3CCOCC3)c2)s1`, the Potency result is “inactive”.

With `O=C(Nc1ccccc1)N[C@H]1C[C@H](C(=O)O)Nc2cc(Cl)cc(Cl)c21`, the Potency entry was “inactive”.

As for `CCOc1ccccc1NC(=O)C1CCCN(C(=O)Nc2ccccc2)C1` (stereo not drawn), the Potency result is “inactive”.

For `Cc1cc(C)nc(SCc2cn3c(C)cc(C)nc3n2)n1`, the Potency entry is “inactive”.

As to `CNC(=O)C[C@H]1C(=O)N(c2ccc(OC)cc2)C[C@@H]1Cc1ccccc1`, the Potency entry was “inactive”.

As to `CC(C)Nc1ccc(-n2nc3ccccc3[n+]2[O-])cc1`, the Potency result is “inactive”.

As to `N#Cc1nc(COc2ccc(Cl)cc2)oc1N1CCCC1`, the Potency result was “inactive”.

As to `O=C(NC(=S)Nc1ccc(Br)cc1F)C1CCCCC1`, the Potency entry is “inactive”.

For the molecule `Cc1nc2ccc(NC(=O)c3cccc(S(=O)(=O)N4CCOCC4)c3)cc2s1`, the Potency was 20.6 µM (active).

For `CC(C)CCOc1ccc(C(=O)Nc2cc(S(=O)(=O)N3CCOCC3)ccc2N2CCOCC2)cc1`, the Potency was 5.8 µM (active).

In the case of `CCCCN1CCNC1=S`, the Potency entry is “inactive”.

For the molecule `S=c1[nH]nc(NCCc2ccccc2)s1`, the Potency result is “inactive”.

On to `CCOCCCN1C(=O)C2C(C(=O)Nc3ccc(OCC)cc3)C3C=CC2(O3)C1C(=O)NC1CCCCC1` (stereo not drawn), for which the Potency result is “inactive”.

For `O=C(Cc1ccc(F)cc1)N1CCN=C1SCc1cccc([N+](=O)[O-])c1`, the Potency entry is “inactive”.

In the case of `COC(=O)Cn1cc(/C=C/[N+](=O)[O-])c2ccccc21`, the Potency was 14.6 µM (active).

As for `COc1cccc(-n2c(=O)c3c(C)c(C(=O)N(C)C)sc3n(CC(=O)NCCc3ccc(OC)c(OC)c3)c2=O)c1`, the Potency entry is “inactive”.

Consider `Cc1ccc(C)c(N2CCN(Cc3nnc(-c4ccccc4)o3)CC2)c1`, for which the Potency entry was “inactive”.

`C=CCn1c(CNS(=O)(=O)c2ccc(Br)cc2)nnc1SC`: the Potency result was “inactive”.

With `CCCCCN(C(=O)NC(=O)Nc1cccc(C)c1C)S(C)(=O)=O`, the Potency result was “inactive”.

`O=C(O)c1ccc(NN=CC2=C(N3CCOCC3)/C(=C/c3ccccc3)CC2)cc1`: the Potency was 3.26 µM (active).

Regarding `CC1c2nc3ccccc3n2C(CC(=O)NCCCN2CCOCC2)C(=O)N1Cc1ccccc1` (stereo not drawn), the Potency entry is “inactive”.

Turning to `CC(/C=C/c1ccco1)=N/NC(=O)C1COc2ccccc2O1` (stereo not drawn), the Potency is 16.4 µM (active).

On to `COc1ccc(-c2nnc(SCC(=O)Nc3cccnc3Cl)n2C)cc1`, for which the Potency entry was “inactive”.

For the molecule `O=C(C1CCCO1)N1CCN(S(=O)(=O)c2ccc(Br)cc2)CC1` (stereo not drawn), the Potency entry is “inactive”.

As for `Cc1ccccc1N1CC(C(=O)Nc2ccc(S(=O)(=O)N3CCCC3)cc2)CC1=O` (stereo not drawn), the Potency entry is “inactive”.

As for `Cc1ccc(F)c(S(=O)(=O)NC(=O)C2(C)CCN2C(=O)CCc2cccs2)c1` (stereo not drawn), the Potency entry is “inactive”.

`O=C(NCCCNC(=O)NC1CCCCC1)NC1CCCCC1`: the Potency entry is “inactive”.

The values are drawn from PubChem BioAssay AID686978 (National Center for Advancing Translational Sciences (NCATS), 2013).
